# Results filed as inconclusive are left out. Activity calls are given as the source filed them. The call rests on the fitted dose curve; in most records, active means well fitted curve in the direction sought with a large enough effect; inconclusive means small, poorly fitted or top-dose-only effect, or another doubt; inactive means no such curve, though single readings can be large; an effect the other way counts as inactive or inconclusive.
# Key:
# [1] = qHTS Screen of the MIPE 4.0 Collection Against Ewings Sarcoma (RDES) (AID 1259252); details: RD-ES Ewing sarcoma viability, CellTiter-Glo, 48 h; series mostly up to 45.8 µM; further: nearly all actives have a fitted effect of over 35% in size
# How it was run: (§1)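 Compound titrations go onto adherent log-phase cells 4 h after seeding, incubate 48 h at 37C, then CellTiter-Glo luminescence reports viability relative to DMSO and cell-free controls.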
# [2] = qHTS Screen of the MIPE 4.0 Collection Against Ewings Sarcoma (TC32) (AID 1259256); details: TC32 Ewing sarcoma viability, CellTiter-Glo, 48 h; series mostly up to 45.8 µM; further: nearly all actives have a fitted effect of over 45% in size
# How it was run: as §1
# [3] = qHTS Screen of the MIPE 4.0 Collection Against Ewings Sarcoma (TC71) (AID 1259253); details: TC71 Ewing sarcoma viability, CellTiter-Glo, 48 h; series mostly up to 45.8 µM; further: nearly all actives have a fitted effect of over 40% in size
# How it was run: as §1
# [4] = qHTS Screen of the MIPE 4.0 Collection Against Ewings Sarcoma (EW8) (AID 1259255); details: EW8 Ewing sarcoma viability, CellTiter-Glo, 48 h; series mostly up to 45.8 µM; further: nearly all actives have a fitted effect of over 35% in size
# How it was run: as §1
# [5] = Identifying Small Molecule Inhibitors of Pancreatic Cancer Stem Cells (A2780, Spheroid) (AID 1259357); details: Potency: A2780 spheroid viability; series mostly up to 46.1 µM;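 further: spheroids pre-formed over 14 days in stem cell medium on hydrogel; compound exposure lasted 48 h before the ATP luminescence read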
# How it was run: (§2)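 Pre-formed 14-day tumor spheroids or adherent cells dosed and incubated 48 h, 37C, 5% CO2. Viability assessed by CellTiter-Glo.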
# [6] = Identifying Small Molecule Inhibitors of Pancreatic Cancer Stem Cells (SN12C, Adherent) (AID 1259358); details: viability/growth inhibition; series mostly up to 46.1 µM;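 further: cell survival measured after 48 h of compound exposure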
# How it was run: (§3)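 Viability is scored by CellTiter-Glo luminescence 48 h after dosing, expressed as percent activity against vehicle and no-cell references. Spheroid formats rely on cells cultured 14 days in stem cell media beforehand.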
# [7] = Identifying Small Molecule Inhibitors of Pancreatic Cancer Stem Cells (SN12C, Spheroid) (AID 1259360); details: Potency: SN12C spheroid viability; series mostly up to 46.1 µM
# How it was run: as §2
# [8] = Identifying Small Molecule Inhibitors of Pancreatic Cancer Stem Cells (Panc1, Spheroid) (AID 1259359); details: Panc1 spheroid cancer stem cell viability;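 further: compound exposure lasted 48 h before reading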
# How it was run: as §3
# Potency means the concentration at half of the fitted maximal effect.
structure (smiles),measurement,setting,value
Clc1ccc(CCC(Cn2ccnc2)Sc2c(Cl)cccc2Cl)cc1 (stereo not given),Potency,[1],inactive
same,Potency,[2],inactive
COc1ccc(-c2cc(=O)c3c(O)cc(O)cc3o2)cc1O,Potency,[1],5.26 µM (active)
same,Potency,[3],9.35 µM (active)
same,Potency,[4],13.2 µM (active)
same,Potency,[2],14.8 µM (active)
CCc1ccc(C=C2SC(=S)NC2=O)cc1,Potency,[1],inactive
same,Potency,[3],inactive
same,Potency,[4],inactive
same,Potency,[2],inactive
CC(C)(C)COc1ccc(-n2cc(C(=O)O)cn2)cc1C#N,Potency,[1],inactive
same,Potency,[3],inactive
same,Potency,[4],inactive
same,Potency,[2],inactive
same,Potency,[5],inactive
same,Potency,[6],inactive
same,Potency,[7],inactive
O=c1c(O)c(-c2ccc(O)cc2)oc2cc(O)cc(O)c12,Potency,[1],16.6 µM (active)
same,Potency,[3],18.7 µM (active)
same,Potency,[4],11.8 µM (active)
CCC(CC)[C@H](NC(C)=O)[C@@H]1[C@H](O)[C@@H](C(=O)O)C[C@@H]1N=C(N)N,Potency,[1],inactive
same,Potency,[3],inactive
same,Potency,[4],inactive
same,Potency,[2],inactive
COc1cc2nc(-c3ccc(N4CCN(C)CC4)cc3)nc(NCCN3CCOCC3)c2cc1OC,Potency,[1],0.0166 µM (active)
same,Potency,[3],0.132 µM (active)
same,Potency,[4],0.0332 µM (active)
same,Potency,[2],0.0418 µM (active)
O=C1NC(=O)C(=Cc2ccc3nccnc3c2)S1,Potency,[1],14.4 µM (active)
same,Potency,[3],11.5 µM (active)
same,Potency,[4],9.11 µM (active)
O=C(O)c1ccccc1C(=O)Nc1ccc(-c2ccccc2)cc1,Potency,[1],inactive
same,Potency,[3],inactive
same,Potency,[4],inactive
O=c1c(-c2ccc(O)cc2)coc2cc(O)ccc12,Potency,[1],11.8 µM (active)
same,Potency,[4],inactive
O=C(O)c1cc(O)c2c(c1)C(=O)c1cccc(O)c1C2=O,Potency,[1],inactive
same,Potency,[3],inactive
same,Potency,[2],inactive
O=c1c(-c2ccc(O)cc2)coc2cc(OC3O[C@H](CO)[C@H](O)[C@H](O)[C@H]3O)cc(O)c12 (stereo not given in full),Potency,[1],3.72 µM (active)
same,Potency,[3],7.43 µM (active)
same,Potency,[4],18.7 µM (active)
same,Potency,[2],10.5 µM (active)
CC(=NNC(=S)N1CCC1)c1ccccn1,Potency,[3],0.0053 µM (active)
CC=CCC(C)C(O)C1C(=O)NC(CC)C(=O)N(C)CC(=O)N(C)C(CC(C)C)C(=O)NC(C(C)C)C(=O)N(C)C(CC(C)C)C(=O)NC(C)C(=O)NC(C)C(=O)N(C)C(CC(C)C)C(=O)N(C)C(CC(C)C)C(=O)N(C)C(C(C)C)C(=O)N1C (stereo not given),Potency,[2],inactive
COc1ccc(Cc2nccc3cc(OC)c(OC)cc23)cc1OC,Potency,[1],20.9 µM (active)
same,Potency,[3],18.7 µM (active)
same,Potency,[2],23.5 µM (active)
O=C1C(Cl)=C(NCCN2CCOCC2)C(=O)c2ncccc21,Potency,[1],8.33 µM (active)
same,Potency,[3],6.62 µM (active)
same,Potency,[4],3.72 µM (active)
same,Potency,[2],2.64 µM (active)
same,Potency,[5],9.35 µM (active)
same,Potency,[6],6.62 µM (active)
same,Potency,[8],3.72 µM (active)
same,Potency,[7],14.8 µM (active)
c1ccc2c(Cc3c[nH]c4ccccc34)c[nH]c2c1,Potency,[1],2.64 µM (active)
same,Potency,[3],4.18 µM (active)
same,Potency,[4],14.8 µM (active)
same,Potency,[2],4.18 µM (active)
CC1(C)Cc2c(sc(NC(=S)NC(=O)c3ccccc3)c2C(=O)O)CO1,Potency,[1],29.6 µM (active)
same,Potency,[4],inactive
C[C@H](NC(=O)C(=O)Nc1ccccc1C(C)(C)C)C(=O)N[C@@H](CC(=O)O)C(=O)COc1c(F)c(F)cc(F)c1F,Potency,[1],inactive
same,Potency,[3],inactive
same,Potency,[4],inactive
same,Potency,[2],inactive
O=C(Nc1ccccc1-c1cn2c(CN3CCNCC3)csc2n1)c1cnc2ccccc2n1,Potency,[3],23.5 µM (active)
same,Potency,[5],inactive
O=c1c(-c2ccc(O)cc2)coc2cc(O[C@@H]3O[C@H](CO)[C@H](O)[C@H](O)[C@H]3O)ccc12,Potency,[3],inactive
same,Potency,[4],inactive
same,Potency,[2],inactive
CCc1ccc(OCc2ccccc2C(=O)Nc2ccc3nc(C)cc(N)c3c2)cc1,Potency,[1],9.35 µM (active)
same,Potency,[3],7.43 µM (active)
same,Potency,[4],7.43 µM (active)
same,Potency,[2],9.35 µM (active)
O=C1C[C@@H](c2ccc(O)cc2)Oc2cc(O)cc(O)c21,Potency,[3],inactive
same,Potency,[4],13.2 µM (active)
same,Potency,[2],inactive
CC(=O)N(C)C1(c2ccccc2)CCN(CCC[C@]2(c3ccc(Cl)c(Cl)c3)CCCN(C(=O)c3ccccc3)C2)CC1,Potency,[1],26.4 µM (active)
same,Potency,[3],20.9 µM (active)
same,Potency,[4],23.5 µM (active)
same,Potency,[2],26.4 µM (active)
same,Potency,[5],18.7 µM (active)
same,Potency,[6],20.9 µM (active)
CC(=O)Nc1ccc([C@H](C)C(=O)Nc2ncc(C(C)C)s2)cc1,Potency,[1],2.96 µM (active)
same,Potency,[3],2.96 µM (active)
same,Potency,[4],5.9 µM (active)
same,Potency,[2],4.18 µM (active)
same,Potency,[8],8.33 µM (active)
O=C1NC(=O)C(=Cc2ccc(-c3ccc(F)cc3)o2)S1,Potency,[3],23.5 µM (active)
same,Potency,[4],inactive
Clc1ccc(COC(Cn2ccnc2)c2ccc(Cl)cc2Cl)cc1 (stereo not given),Potency,[2],18.7 µM (active)
CC(C(=O)O)c1ccc(-c2ccccc2)c(F)c1 (stereo not given),Potency,[1],18.7 µM (active)
same,Potency,[4],inactive
same,Potency,[2],11.8 µM (active)
Oc1ccc(C2=Cc3ccc(O)cc3OC2)cc1,Potency,[1],5.9 µM (active)
same,Potency,[3],3.72 µM (active)
same,Potency,[4],6.62 µM (active)
same,Potency,[2],2.64 µM (active)
NC(=O)c1cccc2[nH]c(-c3ccc([C@H]4CCCN4)cc3F)nc12,Potency,[1],7.43 µM (active)
same,Potency,[3],14.8 µM (active)
same,Potency,[4],18.7 µM (active)
same,Potency,[2],11.8 µM (active)
COc1cccc(-c2cc(=O)c3ccccc3o2)c1N,Potency,[1],inactive
same,Potency,[4],inactive
